# Several values for one entry are separate records, joined by “and”; a condition that tells them apart may be missing. Identical values can stand only once. Inconclusive results are not listed. Activity calls are given as the source filed them. Unless noted, calls follow the shape of the dose curve; as a rule, active = well fitted curve in the direction sought with a large enough effect; inconclusive = small, poorly fitted or top-dose-only effect, or another doubt; inactive = no such curve, though single readings can be large; an effect the other way counts as inactive or inconclusive.
# Tests used:
# [1] = qHTS Assay for Lipid Storage Modulators (AID 1519; calls by dose curve; as to activity change, negative = inhibition: % is scaled to controls: 0 for no effect and ±100 for the full control effect); settings: Drosophila S3 cells, BODIPY lipid droplet/cell ratio, laser cytometry, cells loaded with oleic acid
# Procedure, shortened: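 Cells seeded at 5,000 per well were treated with compounds over a concentration series and loaded with oleic acid (400 uM, as added). Lipid droplet fluorescence (488 nm excitation, 500-530 nm channel) was read by laser-scanning cytometry and normalized to 20 uM Triacsin C.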
# [2] = Cell Viability - LYMP2-019 (AID 973); settings: LYMP2-019 lymphoblastoid cell line viability; series mostly up to 92.2 µM;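 also: 0% = DMSO alone and full effect = 92 µM tetraoctylammonium bromide; nearly all actives have a fitted effect of over 55% in size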
# Procedure, shortened: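 Human lymphoblastoid cells were seeded at 2500 cells/well, preincubated 5 hr at 37 C, then exposed to compounds for 24 hr at 37 C in complete medium. Intracellular ATP was measured by CellTiter-Glo luminescence; AC50 from Hill fits.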
# [3] = Cell Viability - LYMP2-021 (AID 974); settings: LYMP2-021 lymphoblastoid cells viability; series mostly up to 92.2 µM;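 also: compound exposure lasts 24 hours at 37 °C; % is scaled to controls: 0 for no effect and ±100 for the full control effect; nearly all actives have a fitted effect of over 55% in size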
# Procedure, shortened: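 Human lymphoblastoid cells (2500/well) were preincubated 5 hr at 37 C, then exposed to compounds for 24 hr at 37 C in complete medium. Intracellular ATP was read by CellTiter-Glo luminescence; AC50 came from Hill-equation fits of concentration-response data.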
# [4] = Cell Viability - LYMP2-023 (AID 975); settings: LYMP2-023 lymphoblastoid cell viability; series mostly up to 92.2 µM;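 also: cellular ATP measured by luciferase luminescence as viability proxy; plate controls were DMSO only for no effect and 92 µM tetraoctylammonium bromide control for full effect; nearly all actives have a fitted effect of over 55% in size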
# Procedure, shortened: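 Human lymphoblastoid cells (2500/well) were preincubated 5 hr at 37 C, then exposed to compounds for 24 hr at 37 C in complete medium. Cellular ATP was read by CellTiter-Glo luminescence, and AC50 came from Hill-equation fits.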
# [5] = Cell Viability - LYMP2-025 (AID 976); settings: LYMP2-025 lymphoblastoid cell viability; series mostly up to 92.2 µM;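 also: plate controls were DMSO only for no effect and tetraoctylammonium bromide control for full effect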
# Procedure, shortened: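 Human lymphoblastoid LYMP2-025 cells (2500/well) were pre-incubated 5 hr at 37 C, then treated with compounds for 24 hr at 37 C in complete medium. Viability was read as intracellular ATP by CellTiter-Glo luminescence; AC50 from Hill fits.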
# [6] = Cell Viability - LYMP2-002 (AID 977); settings: LYMP2-002 lymphoblastoid cell viability, qHTS; series mostly up to 92.2 µM;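 also: plate controls were DMSO only for no effect and 92 µM tetraoctylammonium bromide for full effect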
# Procedure, shortened: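 Luminescent ATP readout (CellTiter-Glo, 30 min room temperature) after 24 h compound exposure at 37 C of a human lymphoblastoid line, 2500 cells/well. AC50 values derived by standard Hill fitting of qHTS concentration-response data.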
# [7] = Cell Viability - LYMP2-006 (AID 978); settings: LYMP2-006 lymphoblastoid cell viability, qHTS; series mostly up to 92.2 µM; also: % is scaled to controls: 0 for no effect and ±100 for the full control effect; nearly all actives have a fitted effect of over 60% in size
# Procedure, shortened: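 Concentration-dependent loss of intracellular ATP in a human lymphoblastoid line after 24 hr treatment at 37 C was measured by CellTiter-Glo luminescence, with AC50 values obtained from standard Hill-equation modelling.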
# [8] = Cell Viability - LYMP2-007 (AID 979); settings: LYMP2-007 lymphoblastoid cell viability; series mostly up to 92.2 µM;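 also: cells exposed to compound for 24 h before reading; 0% = DMSO only and the negative end = 92 µM tetraoctylammonium bromide; nearly all actives have a fitted effect of over 60% in size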
# Procedure, shortened: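 Human lymphoblastoid cells (2500/well) were plated in complete medium, incubated 5 hr at 37 C, then exposed to compounds for 24 hr at 37 C. Intracellular ATP was read by CellTiter-Glo luminescence after 30 min at room temperature; AC50 from Hill fits.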
# [9] = Cell Viability - LYMP2-008 (AID 980); settings: LYMP2-008 lymphoblastoid cell viability, qHTS; series mostly up to 92.2 µM; also: % is scaled to controls: 0 for no effect and ±100 for the full control effect; nearly all actives have a fitted effect of over 60% in size
# Procedure, shortened: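 Human lymphoblastoid cells (2500/well) were plated, held 5 hr at 37 C, then exposed to compounds for 24 hr at 37 C in complete medium. Intracellular ATP was read by CellTiter-Glo luminescence; AC50 from Hill-fitted concentration-response.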
# [10] = Cell Viability - LYMP2-010 (AID 981); settings: LYMP2-010 lymphoblastoid cell viability, qHTS; series mostly up to 92.2 µM; also: % is scaled to controls: 0 for no effect and ±100 for the full control effect; nearly all actives have a fitted effect of over 55% in size
# Procedure, shortened: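 Human lymphoblastoid LYMP2-010 cells (2500/well) were preincubated 5 hr at 37 C, then exposed to compounds for 24 hr at 37 C in complete medium. Intracellular ATP was measured by CellTiter-Glo luminescence after 30 min at room temperature; AC50 from Hill-fitted concentration-response.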
# [11] = Cell Viability - LYMP2-012 (AID 982); settings: LYMP2-012 lymphoblastoid cell viability qHTS; series mostly up to 92.2 µM
# [12] = Cell Viability - LYMP2-014 (AID 983); settings: LYMP2-014 lymphoblastoid cells, viability qHTS; series mostly up to 92.2 µM;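 also: plate controls were DMSO only for no effect and 92 µM tetraoctylammonium bromide for full effect; nearly all actives have a fitted effect of over 50% in size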
# Procedure, shortened: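 Human lymphoblastoid cells (2500/well) were pre-incubated 5 hr at 37 C, then exposed to compounds in complete medium for 24 hr at 37 C. Intracellular ATP was read by CellTiter-Glo luminescence after 30 min at room temperature; AC50 from Hill fits.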
# [13] = Cell Viability - LYMP2-016 (AID 984); settings: LYMP2-016 lymphoblastoid cell viability, qHTS; series mostly up to 92.2 µM
# Procedure, shortened: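 Acute toxicity in a Coriell human lymphoblastoid line is scored as loss of intracellular ATP over 24 h of treatment in complete medium. CellTiter-Glo signal is fitted across concentrations with the Hill equation to give AC50.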
# [14] = Cell Viability - LYMP2-018 (AID 985); settings: LYMP2-018 lymphoblastoid cells, viability (qHTS); series mostly up to 92.2 µM;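 also: compound exposure lasted 24 hr at 37 °C; plate controls were DMSO only for no effect and tetraoctylammonium bromide at 92 µM for full effect; nearly all actives have a fitted effect of over 50% in size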
# Procedure, shortened: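 Human lymphoblastoid cells (2500/well) were pre-incubated 5 hr at 37 C, then exposed to compounds for 24 hr at 37 C in complete medium. Viability was read as intracellular ATP by CellTiter-Glo luminescence; AC50 values came from Hill-equation fits.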
# [15] = Cell Viability - LYMP2-020 (AID 986); settings: series mostly up to 92.2 µM
# Procedure, shortened: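 Human lymphoblastoid cells, 2500/well, were pre-incubated 5 hr at 37 C, then exposed to compounds for 24 hr at 37 C in complete medium. Intracellular ATP was read by CellTiter-Glo luminescence, and AC50 was derived by Hill fitting of concentration-response data.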
# [16] = Cell Viability - LYMP2-022 (AID 987); settings: LYMP2-022 lymphoblastoid cell viability; series mostly up to 92.2 µM
# Procedure, shortened: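 Human lymphoblastoid cells, 2500/well, preincubated 5 hr at 37 C, then exposed to compounds over a concentration range for 24 hr at 37 C in complete medium. Viability read as intracellular ATP by CellTiter-Glo luminescence after 30 min at room temperature; AC50 from Hill fits.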
# [17] = Cell Viability - LYMP2-024 (AID 988); settings: LYMP2-024 lymphoblastoid cell viability; series mostly up to 92.2 µM;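 also: plate controls were DMSO only for no effect and 92 µM tetraoctylammonium bromide for full effect; nearly all actives have a fitted effect of over 60% in size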
# Procedure, shortened: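 Human lymphoblastoid cells (2500/well) in complete medium were preincubated 5 hr at 37 C, then exposed to compounds for 24 hr at 37 C. Intracellular ATP was read by CellTiter-Glo luminescence; AC50 from Hill-equation fits of concentration-response data.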
# [18] = Cell Viability - LYMP2-026 (AID 989); settings: LYMP2-026 lymphoblastoid cell viability, qHTS; series mostly up to 92.2 µM; also: % is scaled to controls: 0 for no effect and ±100 for the full control effect; nearly all actives have a fitted effect of over 50% in size
# Procedure, shortened: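 Human lymphoblastoid cells (2500/well) in complete medium were preincubated 5 hr at 37 C, then exposed to compounds for 24 hr at 37 C. Cellular ATP was read by CellTiter-Glo luminescence; AC50 from Hill-equation fits of concentration-response data.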
# [19] = biological target: Alpha-galactosidase A (Homo sapiens) (UniProt P06280); experiment: Counterscreen for Glucocerebrosidase Inhibitors: qHTS Assay for Human alpha-Galactosidase at pH 4.5 (AID 992); settings: purified enzyme, fluorogenic substrate; series mostly up to 76.9 µM; also: 0% is about no effect
# Procedure, shortened: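 Enzyme at 2 nM final was combined with compound (0.7 nM to 77 uM) and 80 uM 4-methylumbelliferyl alpha-D-galactopyranoside in 50 mM citric acid, 0.005% Tween-20, pH 4.5. After 20 min at room temperature, fluorescence was read (Ex 365/Em 440 nm); AC50 came from Hill fits.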
# [20] = biological target: alpha-glucosidase (Oryza sativa, rice) (UniProt Q653V4); experiment: Counterscreen for Glucocerebrosidase Inhibitors: qHTS Assay for Rice alpha-Glucosidase at pH 5.0 (AID 997); settings: rice alpha-glucosidase enzyme activity; series mostly up to 76.9 µM;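 also: 0% = full activity with enzyme and -100% = basal without enzyme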
# Procedure, shortened: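 Rice alpha-glucosidase (4 nM final) with 400 uM 4-methylumbelliferyl-alpha-D-glucopyranoside in citrate buffer pH 5.0, 20 min at room temperature, stopped at pH 10; fluorescence 365/440 nm, compounds 0.7 nM–77 uM, AC50 from Hill fits.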
# [21] = measured here: cell count channel max response
# [22] = measured here: lipid channel max response
# Chain of Alpha-galactosidase A (Homo sapiens) (P06280 whole entry, looked up): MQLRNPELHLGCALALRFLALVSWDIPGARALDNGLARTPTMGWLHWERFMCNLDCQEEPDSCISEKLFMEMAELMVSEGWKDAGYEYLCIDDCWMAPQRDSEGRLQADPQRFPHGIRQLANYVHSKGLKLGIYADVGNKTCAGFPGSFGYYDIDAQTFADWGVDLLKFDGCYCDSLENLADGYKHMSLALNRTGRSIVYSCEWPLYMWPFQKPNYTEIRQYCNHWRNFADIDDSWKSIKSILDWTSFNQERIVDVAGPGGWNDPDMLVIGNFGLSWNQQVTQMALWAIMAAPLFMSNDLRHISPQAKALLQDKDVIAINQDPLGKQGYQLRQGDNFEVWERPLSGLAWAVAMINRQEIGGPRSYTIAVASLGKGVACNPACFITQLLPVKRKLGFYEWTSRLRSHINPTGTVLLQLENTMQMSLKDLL
compound,measurement,setting,value
O=C(O)c1ccccc1C(=O)Nc1ccc(S(=O)(=O)Nc2nccs2)cc1,"activity change, negative = inhibition",[1]; at 25.7 µM (top of the series),-0.565% (inactive)
same,"activity change, negative = inhibition",[1]; at 57.5 µM (top of the series),12.9% (inactive)
same,max response,[1]; [21],-5.87% and 21%
same,max response,[1]; [22],-9.76% and 42%
CC(=O)Nc1ccc(C(=O)O)cc1,outcome,[2],inactive
same,outcome,[3],inactive
same,outcome,[4],inactive
same,outcome,[5],inactive
same,outcome,[6],inactive
same,outcome,[7],inactive
same,outcome,[8],inactive
same,outcome,[9],inactive
same,outcome,[10],inactive
same,outcome,[11],inactive
same,outcome,[12],inactive
same,outcome,[13],inactive
same,outcome,[14],inactive
same,outcome,[15],inactive
same,outcome,[16],inactive
same,outcome,[17],inactive
same,outcome,[18],inactive
CN1C(C)(C)CCCC1(C)C,outcome,[19],inactive
same,outcome,[20],inactive
same,"activity change, negative = inhibition",[1]; at 25.7 µM (top of the series),0.627% (inactive)
same,"activity change, negative = inhibition",[1]; at 57.5 µM (top of the series),10.8% (inactive)
same,max response,[1]; [21],4.18% and 13.7%
same,max response,[1]; [22],5.5% and 25.7%
CCS(=O)(=O)CCn1c([N+](=O)[O-])cnc1C,"activity change, negative = inhibition",[1]; at 25.7 µM (top of the series),-0.644% (inactive)
same,"activity change, negative = inhibition",[1]; at 57.5 µM (top of the series),8.24% (inactive)
same,max response,[1]; [21],-6.2% and 14.4%
same,max response,[1]; [22],-8.29% and 29%
NS(=O)(=O)c1cc2c(cc1C(F)(F)F)NCNS2(=O)=O,"activity change, negative = inhibition",[1]; at 25.7 µM (top of the series),-1.44% (inactive)
same,"activity change, negative = inhibition",[1]; at 57.5 µM (top of the series),2.96% (inactive)
same,max response,[1]; [21],-0.735% and 18.6%
same,max response,[1]; [22],-2.63% and 23.7%
CCN(CC)CCOC(=O)C(c1ccccc1)c1ccccc1,"activity change, negative = inhibition",[1]; at 25.7 µM (top of the series),-0.714% (inactive)
same,"activity change, negative = inhibition",[1]; at 57.5 µM (top of the series),-3.74% (inactive)
same,max response,[1]; [21],-10.9% and -9.85%
same,max response,[1]; [22],-13.6% and -9.37%
CCN(CC)C(=O)c1cccc(C)c1,outcome,[2],inactive
same,outcome,[3],inactive
same,outcome,[4],inactive
same,outcome,[5],inactive
same,outcome,[6],inactive
same,outcome,[7],inactive
same,outcome,[8],inactive
same,outcome,[9],inactive
same,outcome,[10],inactive
same,outcome,[11],inactive
same,outcome,[12],inactive
same,outcome,[13],inactive
same,outcome,[14],inactive
same,outcome,[15],inactive
same,outcome,[16],inactive
same,outcome,[17],inactive
same,outcome,[18],inactive
same,"activity change, negative = inhibition",[1]; at 57.5 µM (top of the series),7.23% (inactive)
same,max response,[1]; [21],15.5%
same,max response,[1]; [22],28.9%
CN1CCCN=C1COC(=O)C(O)(c1ccccc1)C1CCCCC1 (configuration not stated),"activity change, negative = inhibition",[1]; at 57.5 µM (top of the series),5.7% (inactive)
same,max response,[1]; [21],7.14%
same,max response,[1]; [22],15.3%
O=C(c1ccccc1)C(O)c1ccccc1 (configuration not stated),outcome,[2],inactive
same,outcome,[3],inactive
same,outcome,[4],inactive
same,outcome,[5],inactive
same,outcome,[6],inactive
same,outcome,[7],inactive
same,outcome,[8],inactive
same,outcome,[9],inactive
same,outcome,[10],inactive
same,outcome,[11],inactive
same,outcome,[12],inactive
same,outcome,[13],inactive
same,outcome,[14],inactive
same,outcome,[15],inactive
same,outcome,[16],inactive
same,outcome,[17],inactive
same,outcome,[18],inactive
Cc1c(NC(C)C)c(=O)n(-c2ccccc2)n1C,"activity change, negative = inhibition",[1]; at 25.7 µM (top of the series),1.53% (inactive)
same,"activity change, negative = inhibition",[1]; at 57.5 µM (top of the series),9.46% (inactive)
same,max response,[1]; [21],12.2% and 13.2%
same,max response,[1]; [22],14.1% and 25.6%
Cn1c(=O)c2c(ncn2CCO)n(C)c1=O,"activity change, negative = inhibition",[1]; at 25.7 µM (top of the series),-0.0249% (inactive)
same,"activity change, negative = inhibition",[1]; at 57.5 µM (top of the series),6.15% (inactive)
same,max response,[1]; [21],7.29% and 18.9%
same,max response,[1]; [22],6.36% and 16.1%
